Assay results: PubChem BioAssay (NCATS)
Results filed as inconclusive are left out. Calls of active or inactive are those of the source. Unless noted, the call rests on the fitted dose curve; in most records, active means well fitted curve in the direction sought with a large enough effect; inconclusive means small, poorly fitted or top-dose-only effect, or another doubt; inactive means no such curve, though single readings can be large; an effect the other way counts as inactive or inconclusive.

How the values were obtained:
[1] = Cell Viability - BJ (AID 421; calls by dose curve;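 further: potency means the concentration at half of the fitted maximal effect; cells exposed to compound for 40 hours at 37 °C before readout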); conditions: BJ fibroblast viability, qHTS
Summary of the method: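 Cytotoxicity in human BJ foreskin fibroblasts is scored as loss of cellular ATP after a 40-hour exposure, measured by luciferase luminescence. Controls are DMSO and 100 uM tamoxifen.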

[2] = Cell Viability - Jurkat (AID 426;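 active means dose-dependent loss of cell ATP signal giving a full or clear fitted curve, ranked by lower potency value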;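 further: potency means the concentration at half of the fitted maximal effect; cells exposed to compound for 40 hours at 37 °C before ATP read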); conditions: qHTS
Summary of the method: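 Cells of the human T-cell leukemia line Jurkat (E6-1) are seeded at 5000 per well, treated with compound across a concentration range for 40 hours at 37 °C, then lysed with CellTiter-Glo; luminescence reports ATP.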

[3] = Cell Viability - Hek293 (AID 427;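 active means compounds whose dose-response curve shows a full or clear partial loss of cell viability, called from curve shape rather than a numeric limit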;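 further: potency means the concentration at half of the fitted maximal effect; cells exposed to compound for 40 hours at 37 °C before reading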); conditions: qHTS
Summary of the method: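 qHTS, human embryonic kidney (adenovirus-transformed) cells; 40 hr cpd, 37 °C; CellTiter-Glo ATP luminescence. Norm: DMSO = 0, 100 uM tamoxifen = 100% inhibition. Hill-fit AC50.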

[4] = Cell Viability - HepG2 (AID 433; calls by dose curve;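 further: potency means the concentration at half of the fitted maximal effect; potency for ATP loss meaning cytotoxicity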); conditions: qHTS
Summary of the method: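 Cytotoxicity is scored as loss of intracellular ATP in HepG2 cells exposed to compounds for 40 h. Concentration-response curves, normalized to DMSO and 100 uM tamoxifen, give AC50 values.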

[5] = Cell Viability - MRC5 (AID 434; calls by dose curve;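 further: potency means the concentration at half of the fitted maximal effect; potency reflects cytotoxicity seen as loss of intracellular ATP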); conditions: MRC5 lung fibroblast viability, qHTS
Summary of the method: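 AC50 values come from Hill-equation fits of intracellular ATP loss, measured by CellTiter-Glo luminescence. Normal lung fibroblasts (MRC5) had 40 hr compound treatment at 37 C, normalized between DMSO and 100 uM tamoxifen.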

[6] = Cell Viability - SK-N-SH (AID 435; calls by dose curve;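 further: potency means the concentration at half of the fitted maximal effect; compound exposure lasted 40 h at 37 °C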); conditions: SK-N-SH neuroblastoma cell viability qHTS
Summary of the method: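 Cells seeded at 1500 per well and incubated 5 hr at 37 °C. Compound added, then 40 hr at 37 °C. CellTiter-Glo added, 20 min at room temperature, luminescence read.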

[7] = biological target: Mitogen-activated protein kinase 10 (Mus musculus) (UniProt Q61831); test: JNK3 AlphaScreen Assay (AID 530; active means well fitted curve in either direction with a large enough effect, not every such curve was filed as active;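 further: kinase came from lysate of stimulated human HepG2 cells; signal reports phosphorylation of biotinylated GST-cJun 1-79 at Ser73 with 10 µM ATP; on the % scale 0 is the no-effect control and ±100 the full control effect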); conditions: JNK3 lysate, c-Jun phosphorylation; series mostly up to 57.1 µM
Summary of the method: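 qHTS titrations with 15 min compound pre-incubation before adding ATP (10 uM final). Read-out: AlphaScreen of Ser73-phosphorylated biotin-GST-cJun using HepG2 lysate JNK3 activated by IL-1β and TNFα.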

[8] = Cell Viability - N2a (AID 540); conditions: N2a mouse neuroblastoma cell viability; activity change, negative = cytotoxicity: at 92.2 µM (top of the series);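 further: cells exposed to compound for 40 h at 37 °C; plate controls were DMSO alone for no effect and tamoxifen control for full effect; nearly all actives have a fitted effect of over 45% in size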
Summary of the method: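 Cytotoxicity was scored as loss of cellular ATP in N2a cells, a mouse neuroblastoma line. Compounds are applied in a qHTS concentration series for 40 hr at 37 °C.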

[9] = Cell Viability - HUV-EC-C (AID 542); conditions: HUV-EC-C endothelial cell viability, qHTS; series mostly up to 92.2 µM; further: on the % scale 0 is the no-effect control and ±100 the full control effect; nearly all actives have a fitted effect of over 35% in size
Summary of the method: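 Cells were seeded at 1000 per well and incubated 5 hr at 37 °C before compound addition. After 40 hr at 37 °C, CellTiter-Glo reagent was added for 20 min and luminescence read. AC50 values came from Hill-equation modelling.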

[10] = Cell Viability - H-4-II-E (AID 543); conditions: H-4-II-E rat hepatoma viability; series mostly up to 92.2 µM; further: on the % scale 0 is the no-effect control and ±100 the full control effect; nearly all actives have a fitted effect of over 35% in size
Summary of the method: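 Cells seeded at 1500 per well and rested 5 hr; compounds added; 40 hr incubation at 37 °C; CellTiter-Glo added, 20 min at room temperature; luminescence read. Hill-equation fits gave AC50.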

[11] = Cell Viability - SH-SY5Y (AID 544); conditions: SH-SY5Y neuroblastoma cell viability; viability change, negative = cytotoxic: at 92.2 µM (top of the series); further: nearly all actives have a fitted effect of over 55% in size
Summary of the method: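 Cells were plated at 1500 per well and allowed 5 hr at 37 °C. Compounds were added across a concentration range and incubated 40 hr at 37 °C. CellTiter-Glo was added for 20 min at room temperature before luminescence reading.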

[12] = Cell Viability - Renal Proximal Tubule (AID 545); conditions: renal proximal tubule cells viability, primary cells of rat origin; series mostly up to 91.7 µM; further: nearly all actives have a fitted effect of over 40% in size
Summary of the method: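 Cytotoxicity is scored as a concentration-dependent drop in cellular ATP in primary rat renal proximal tubule cells exposed for 40 hr. AC50 derives from Hill modelling.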

[13] = Cell Viability - Mesenchymal (AID 546); conditions: mesenchymal cells viability, qHTS; series mostly up to 91.7 µM;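 further: cells exposed to compound for 40 hours before reading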
Summary of the method: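 CellTiter-Glo luminescence (intracellular ATP, 20 min room temperature) after 40 hr compound exposure at 37 °C of 1000 glomerulus-derived human kidney mesenchymal cells/well; AC50 values obtained by fitting qHTS concentration-response data to the Hill equation.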

[14] = Cellular Toxicity (caspase-3) HepG2 (AID 654); conditions: HepG2 caspase-3 activation, luminescence; series mostly up to 92.2 µM;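 further: cells exposed to compound for 16 hours before reading; 0% = DMSO alone and 100% = caspase signal from 100 µM tamoxifen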
Summary of the method: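 Caspase 3/7 activation in HepG2 is measured as rising luminescence after a 16 hr treatment at 37 °C. Values are scaled between DMSO basal and 100 uM tamoxifen, and AC50 is fitted with the Hill equation.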

[15] = Cellular Toxicity (caspase-3) Jurkat (AID 655); conditions: Jurkat caspase-3 activation, luminescence; caspase-3 activation: at 92.2 µM (top of the series), DMSO = 0%, tamoxifen = 100%;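 further: cells exposed to compound for 16 h at 37 °C before reading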
Summary of the method: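 Caspase 3/7 activation is scored as increased luminescence in Jurkat cells cultured with compound for 16 hours in complete medium. AC50 values come from Hill fits of qHTS concentration-response data normalized to DMSO and 100 uM tamoxifen controls.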

[16] = Cellular Toxicity (caspase-3) HUV-EC-C (AID 656); conditions: HUV-EC-C cells, caspase-3 activation (apoptosis), vehicle = 0, 100 µM tamoxifen = 100%; series mostly up to 92.2 µM
Summary of the method: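 Read-out: luminescence proportional to caspase 3/7 activity, measured 20 min after adding Caspase-Glo 3/7 reagent. Cells (HUV-EC-C) had received compound for 16 hr at 37°C. Increases relative to DMSO and 100 uM tamoxifen gave concentration-response AC50 values.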

[17] = Cellular Toxicity (caspase-3) SHSY5Y (AID 657); conditions: SH-SY5Y caspase-3 activation, DMSO zero, 10 µM staurosporine = 100%; series mostly up to 91.7 µM;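 further: cells exposed to compound for 16 hours at 37 °C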
Summary of the method: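 Cells plated and incubated 5 h at 37 °C, dosed over a concentration range, incubated 16 h, then given Caspase-Glo 3/7 reagent for 1 h at room temperature before luminescence reading. Staurosporine (10 uM) defined full stimulation.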

[18] = Cellular Toxicity (caspase-3) BJ (AID 658); conditions: BJ fibroblasts, luminescence, normalized: DMSO 0%, staurosporine 100%; series mostly up to 91.7 µM
Summary of the method: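 Caspase-Glo 3/7 luminescence, read 1 hr after reagent at room temperature, in normal BJ fibroblasts exposed 16 hours at 37 °C. AC50 values from Hill-equation concentration-response, scaled between DMSO basal and 10 uM staurosporine as 100%.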

[19] = Cellular Toxicity (caspase-3) MRC-5 (AID 659); conditions: MRC-5 cells, luminescence, normalized: DMSO 0%, 10 µM staurosporine 100%; series mostly up to 91.7 µM
Summary of the method: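 Luminescent Caspase-Glo 3/7 read-out (1 h, room temperature) after a 16 h, 37 °C compound exposure of MRC-5 lung fibroblasts at 1500 cells/well. Concentration-response AC50 from Hill equation; 0% DMSO, 100% 10 uM staurosporine.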

[20] = Cell Viability - NIH 3T3 (AID 541); conditions: NIH 3T3 cell viability, qHTS; activity change, negative = cytotoxicity: at 92.2 µM (top of the series);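 further: plate controls were DMSO alone for no effect and tamoxifen positive control for full effect; nearly all actives have a fitted effect of over 25% in size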
Summary of the method: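 Cells seeded at 1000/well, rested 5 hr at 37 °C, then dosed and incubated 40 hr at 37 °C. CellTiter-Glo added, 20 min room temperature, luminescence read. AC50 by Hill fit.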

Cc1cccc(C(=O)O)c1[N+](=O)[O-]
inactive: Potency [1] > 92 µM | Potency [2] > 92 µM | Potency [3] > 92 µM | Potency [4] > 92 µM | Potency [5] > 92 µM | Potency [6] > 92 µM | outcome [7] | activity change, negative = cytotoxicity [8] 8.99% | Potency [9] | Potency [10] | Potency [11] | Potency [12] | Potency [13] | Potency [14] | caspase-3 activation [15] 0.0965% | outcome [16] | outcome [17] | outcome [18] | outcome [19]

CC(C)N=C=NC(C)C
inactive: Potency [1] > 92 µM | Potency [2] > 92 µM | Potency [3] > 92 µM | Potency [4] > 92 µM | Potency [5] > 92 µM | Potency [6] > 92 µM | outcome [7] | activity change, negative = cytotoxicity [8] -6.55% | Potency [20] | Potency [10] | Potency [11] | Potency [12] | Potency [13] | Potency [14] | caspase-3 activation [15] 2.33% | outcome [16] | outcome [17] | outcome [19]

c1ccc2c(c1)ccc1ncccc12
inactive: Potency [1] > 92 µM | Potency [2] > 92 µM | Potency [3] > 92 µM | Potency [4] > 92 µM | Potency [5] > 92 µM | Potency [6] > 92 µM | outcome [7] | activity change, negative = cytotoxicity [8] -0.126% | Potency [9] | Potency [10] | Potency [11] | Potency [13] | Potency [14] | caspase-3 activation [15] 3.47% | outcome [16] | outcome [17] | outcome [18]

Nc1nc(-c2ccccc2)cs1
inactive: Potency [1] > 92 µM | Potency [2] > 92 µM | Potency [3] > 92 µM | Potency [4] > 92 µM | Potency [5] > 92 µM | Potency [6] > 92 µM | outcome [7] | activity change, negative = cytotoxicity [8] -4.72% | Potency [20] | Potency [10] | Potency [12] | Potency [13] | Potency [14] | outcome [16] | outcome [17] | outcome [19]

O=[N+]([O-])c1c(Cl)cc(Cl)cc1Cl
inactive: Potency [1] > 92 µM | Potency [2] > 92 µM | Potency [3] > 92 µM | Potency [4] > 92 µM | Potency [5] > 92 µM | Potency [6] > 92 µM | outcome [7] | activity change, negative = cytotoxicity [8] 3.57% | Potency [10] | Potency [11] | Potency [12] | Potency [13] | Potency [14] | caspase-3 activation [15] 0.558% | outcome [16] | outcome [17] | outcome [18] | outcome [19]

CCCCCCCCC
inactive: Potency [1] > 92 µM | Potency [2] > 92 µM | Potency [3] > 92 µM | Potency [4] > 92 µM | Potency [5] > 92 µM | Potency [6] > 92 µM | outcome [7] | activity change, negative = cytotoxicity [8] -3.11% | Potency [20] | Potency [10] | Potency [11] | Potency [12] | Potency [13] | outcome [16] | outcome [17] | outcome [19]

Cc1ccc(S(=O)(=O)NC2CCCCC2)cc1
inactive: Potency [1] > 92 µM | Potency [2] > 92 µM | Potency [3] > 92 µM | Potency [4] > 92 µM | Potency [5] > 92 µM | Potency [6] > 92 µM | outcome [7] | activity change, negative = cytotoxicity [8] -19.2% | Potency [20] | Potency [9] | Potency [11] | Potency [12] | Potency [13] | caspase-3 activation [15] 0.692% | outcome [16] | outcome [17] | outcome [18] | outcome [19]

COC(=O)CC#N
inactive: Potency [1] > 92 µM | Potency [2] > 92 µM | Potency [3] > 92 µM | Potency [4] > 92 µM | Potency [5] > 92 µM | Potency [6] > 92 µM | outcome [7] | activity change, negative = cytotoxicity [8] -15.8% | Potency [20] | Potency [10] | Potency [11] | Potency [12] | Potency [13] | Potency [14] | caspase-3 activation [15] 1.32% | outcome [16] | outcome [17] | outcome [18] | outcome [19]
